The results in this text go back to PubChem BioAssay (NCATS).

Inconclusive results are not listed. Some structures have more than one record in an assay (separate samples or runs), and their calls can disagree. Active and inactive are the calls of the source. Calls follow the shape of the dose curve; as a rule, active = well fitted curve in the direction sought with a large enough effect; inconclusive = small, poorly fitted or top-dose-only effect, or another doubt; inactive = no such curve, though single readings can be large; an effect the other way counts as inactive or inconclusive.

Cytochrome P450 2C19 (Homo sapiens), sequence (P33261 whole entry, looked up): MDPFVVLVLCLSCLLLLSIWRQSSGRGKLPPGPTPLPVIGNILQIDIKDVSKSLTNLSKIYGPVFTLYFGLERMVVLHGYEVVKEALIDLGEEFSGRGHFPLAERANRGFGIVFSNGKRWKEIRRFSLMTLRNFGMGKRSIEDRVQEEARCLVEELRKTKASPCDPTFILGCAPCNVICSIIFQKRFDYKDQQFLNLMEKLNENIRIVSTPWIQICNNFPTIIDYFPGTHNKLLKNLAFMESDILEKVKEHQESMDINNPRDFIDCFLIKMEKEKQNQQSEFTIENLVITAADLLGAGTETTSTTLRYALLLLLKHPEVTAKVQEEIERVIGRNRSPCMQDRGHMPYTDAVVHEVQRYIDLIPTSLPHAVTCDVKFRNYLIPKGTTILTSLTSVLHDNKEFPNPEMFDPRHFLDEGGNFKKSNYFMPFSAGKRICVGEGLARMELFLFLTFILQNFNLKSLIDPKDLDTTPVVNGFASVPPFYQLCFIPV

The first assay concerns the target Cytochrome P450 2C19 (Homo sapiens) (UniProt P33261). The assay can be described thus: qHTS Assay for Inhibitors and Substrates of Cytochrome P450 2C19 (AID 899). Also: nearly all actives have a fitted effect of over 60% in size. Also: potency is read from the fitted curve at half-maximal effect. As to activity, negative = inhibition: % is scaled to controls: 0 for no effect and ±100 for the full control effect. The following applies: recombinant CYP2C19, luciferin-H EGE luminescence; series mostly up to 11.4 µM; activity, negative = inhibition: at the top concentration. In short, it runs like this:
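In 50mM KPO4, the reaction held 5nM enzyme and KM-level (10uM) Luciferin-H EGE; it ran 60 min at 37C after NADPH regeneration and a 10 min compound preincubation. Luminescence values were scaled to 57uM ketoconazole as complete inhibition.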
On the technique in general: In qHTS, concentration-response curves come from the screen itself.
Take `COCC#Cc1ccc(C2C(C)CCC3C(=O)N4C(CCC(C)C4c4ccc(C#CCOC)cc4)C(=O)N32)cc1` (centres undefined): the “activity, negative = inhibition” value is -60.1% (inactive).

Turning to `C=CCC1C=CC(Oc2ccc(F)cc2C)C(CO)O1` (centres undefined), the Potency was 0.251 µM (active).

On to `COc1ccc(O[C@H]2C=C[C@@H](c3ccccc3)O[C@H]2CO/N=C\C[C@@H]2C=C[C@H](OC(C)=O)[C@H](COC(C)=O)O2)cc1`, for which the Potency is 0.794 µM (active).

`COc1ccc(O[C@H]2C=C[C@@H](c3ccccc3)O[C@H]2COC(=O)CC/C(C)=N\O[C@@H](C)CN2CCCc3nc(C)c(C)cc32)cc1`: the Potency was 3.16 µM (active). Consider `C/C=C/OC(=O)NC(c1ccccc1)[C@]1(C(C)=O)CCOC1=O` (some centres undefined), for which the Potency was 0.158 µM (active).

On to `CCO[C@H](c1cc(OC)cc([N+](=O)[O-])c1OC)[C@H](C)/C=C\CC(=O)OC`, for which the Potency is 0.398 µM (active). With `CC(C)CCN1CCc2nc(COc3ccccc3)c3c(c2C1)COC(C)C3` (centres undefined), the “activity, negative = inhibition” value is -12.3% (inactive). On to `CC(C)(C)c1ccc(OC2C(O)COC2/C=C/C#Cc2ccccc2)cc1` (centres undefined), for which the Potency was 3.16 µM (active) and inactive.

Take `CC(=O)OCC1OC(c2ccc3c(c2)OCO3)C=CC1OC(C)=O` (centres undefined): the Potency was 0.316 µM (active). With `C[C@@H](c1ccccc1)N1C(=O)[C@H]2[C@H]3[C@H](O)[C@H](O)C/C(=N/OC[C@@H](O)COCc4ccco4)[C@@H]3CC[C@@H]2C1=O`, the “activity, negative = inhibition” value was 59.4% (inactive). For the molecule `COc1ccc(C#CC2C=CC(Oc3cc(C)cc(C)c3)C(CO)O2)cc1` (centres undefined), the Potency was 0.0631 µM (active). For `COc1ccc(O[C@H]2C=C[C@@H](c3ccccc3)O[C@H]2COC(=O)CC/C(C)=N/O[C@@H]2O[C@H](COC(C)=O)[C@H](OC(C)=O)[C@H](OC(C)=O)[C@H]2OC(C)=O)cc1`, the Potency is 1.58 µM (active).

Consider `C=CCC1C=CC(Oc2ccc(OC)cc2)C(COC(=O)c2ccc(Br)cc2)O1` (centres undefined), for which the Potency is 3.16 µM (active). Turning to `COc1ccc(/C=C/C2=CC3(C)CC2(C)C(c2ccc(OC)cc2)CC3=O)cc1` (centres undefined), the “activity, negative = inhibition” value is -22.9% (inactive).

As for `COC(=O)C/C=C\[C@@H](C)[C@@H](/C=N\OC[C@@H]1O[C@H](c2ccccc2)C=C[C@@H]1Oc1ccc(OC)cc1)OC`, the Potency is 1.58 µM (active). Same read-out and setting: as for `COc1cccc([C@@H]2Oc3ccc(OC)cc3/C(=N/OC[C@@H](O)COCc3ccco3)[C@@H]2O)c1`, the figure is 1.58 µM (active); as for `COc1cccc([C@@H]2Oc3ccc(OC)cc3/C(=N/O[C@@H](C)c3cc(-c4c(C)cc(C)cc4C)no3)[C@@H]2O)c1`, 1.58 µM (active); as for `COC(=O)C[C@@H]1O[C@H]1[C@H](C)[C@@H](OC)C(C)C`, 3.98 µM (active).

On to `C/C(CCC(=O)OC[C@@H]1O[C@H](C#Cc2ccccc2)C=C[C@@H]1Oc1ccc(C)cc1)=N/O[C@@H](C)CN1CCCc2nc(C)c(C)cc21`, for which the Potency is 3.16 µM (active). Turning to `COc1ccc(O[C@H]2C=C[C@@H](c3ccccc3)O[C@H]2CO/N=C2/[C@H]3O[C@@H]3[C@@H](O)[C@H]3[C@H]2CCn2c(=O)n(-c4ccccc4)c(=O)n23)cc1`, the Potency is 2.51 µM (active).

Turning to `COc1ccc(O[C@H]2C=C[C@@H](c3ccccc3)O[C@@H]2CO/N=C(\C)CCN2CCCc3nc(C)c(C)cc32)cc1`, the Potency was 0.398 µM (active). As to `C=CC[C@@H]1C=C[C@H](Oc2ccc(C)cc2)[C@H](COC(=O)NCc2cccc3ccccc23)O1`, the Potency was 1.26 µM (active). For `COc1ccc(O[C@H]2C=C[C@@H](c3ccccc3)O[C@H]2COC(=O)CC/C(C)=N\O[C@@H](C)CN2CCCCc3nc(C)c(C)cc32)cc1`, the Potency was 5.01 µM (active). Consider `Cc1ccc(S(=O)(=O)N[C@H]2COC(=O)[C@@H](Cc3ccccc3)NC(=O)[C@@H](C)COC(=O)C/C=C\[C@@H]2C)cc1`, for which the “activity, negative = inhibition” value was 52.5% (inactive). As for `CCCCC#CC1C=CC(Oc2ccc(C(=O)OC)cc2)C(COC(=O)OCC)O1` (centres undefined), the “activity, negative = inhibition” value is -28.1% (inactive). As to `COc1ccc(O[C@H]2C=C[C@@H](c3ccccc3)O[C@H]2COC(=O)CC/C(C)=N\O[C@@H](C)c2cn([C@H]3COC[C@H]3O)nn2)cc1`, the Potency was 2.51 µM (active). On the same count and under the same terms, for `COc1ccc(O[C@H]2C=C[C@@H](c3ccccc3)O[C@@H]2CO/N=C(\C)CCN2CCCCc3nc(C)c(C)cc32)cc1` the value was 2.51 µM (active); for `C=C(C)C(O)/C=C/c1cccc(OC)c1` (centres undefined), 0.0126 µM (active).

Test system in a further assay: not listed separately
Kind of assay: Confirmation and Secondary Assay for Modulators of Hemoglobin Beta Chain Splicing at IVS2 654 locus (AID 910).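 Also: per-well total GFP intensity by laser scanning cytometry after 2-day treatment; % of control where 0% means no effect.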 Particulars: HeLa EGFP-654 splicing reporter, GFP fluorescence, 48 h; series mostly up to 46.1 µM; activation (splicing correction): at the top concentration. In short, it runs like this:
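HeLa cells stably carrying EGFP interrupted by mutant beta-globin IVS2-654 intron (CMV-driven) were treated with compound for 2 days at 37C; corrected splicing was scored as total peak GFP intensity per well (488 nm excitation, 500-520 nm emission).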
As for `COc1cc(OC)c2c(=O)c(-c3ccc4c(c3)OCO4)coc2c1`, the “activation (splicing correction)” value is 1.21% [at 38.3 µM] (inactive). For `C=C1C(=O)OC2C[C@@]3(C)CCCC(C)C3=CC12` (some centres undefined), the “activation (splicing correction)” value is -2.97% [at 38.3 µM] (inactive). Turning to `COc1ccc2c(c1)OC/C(=C/c1ccc(OC)c(OC)c1)C2=O`, the “activation (splicing correction)” value is -0.93% [at 38.3 µM] (inactive). As for `Nc1nc2c(ncn2C2OC(COC(=O)c3ccccc3)C(OC(=O)c3ccccc3)C2OC(=O)c2ccccc2)c(=O)[nH]1` (centres undefined), the “activation (splicing correction)” value was -0.483% [at 38.3 µM] (inactive). With `CC(=O)c1c(O)cc(O)cc1O`, the “activation (splicing correction)” value is -0.257% [at 38.3 µM] (inactive). For `COc1ccc(-c2cc(=O)c3ccccc3o2)cc1`, the “activation (splicing correction)” value was 0.19% [at 38.3 µM] (inactive). The same measure, in the same setting: as for `COc1cc2c(cc1OC)-c1c(oc3cc(O)cc(O)c3c1=O)CO2`, the figure is -7.69% (inactive).

Take `COc1ccc(-c2cc(=O)c3ccccc3o2)cc1OC`: the “activation (splicing correction)” value was 2.87% [at 38.3 µM] (inactive). As for `CC(=O)Oc1c(-c2ccccc2)oc2c(CC=C(C)C)c3c(c(OC(C)=O)c2c1=O)C=CC(C)(C)O3`, the “activation (splicing correction)” value was -2.23% [at 38.3 µM] (inactive). On to `CC(C)=CCc1c(O)cc2occ(-c3ccc4c(c3)OCO4)c(=O)c2c1O`, for which the “activation (splicing correction)” value was -7.55% (inactive). With `C=C1C2CC[C@@]3(C)C(c4ccoc4)OC(=O)C[C@@]13OC1CC(OC(C)=O)C(C)(C)C(CC(=O)OC)[C@@]12C` (some centres undefined), the “activation (splicing correction)” value is -6.48% (inactive).
